# Source: the supplement of paper PMC8728848
# About 410 targets per protein were measured; listed, in parts, are those with the strongest signals and a random draw of the rest.
# B1: CcfD (Bacteroides fragilis), Q5L9G4 (protein)
# chain: MKKQNSIYTLLIALLCFVSSCDYLGVSDQLAGGLQNTEQVFDNVSYTKRWYANVFAGIPDYSGINSVNVGAFKNPWTGMCDELVVGYGNSSKYNNSDRNAANMGFHRYGDCYKYIRQANIFLQKAHPIMTTGTQGDQLLEDELTQMKANVRFMRAFYHYLLFEQYGPIILVKDKIYNATEDQDVPRNTVDEVIEYIDSELTAVASELTQEPIFEDKDYRAWPTKGVALAVRAKLWLYAASPLLNGGYREALSVTNPDGTRLFPDYDAGKWEKALAACKDFIDYAEAGRYELYKEYKDDNGAVIDPDKSVYNLFQKYTHEIIWATANNDWGGMNGDAFDRRIAPRCEKNGLGSTGVTQELVDAFYMKDGFPVSATAYLPQSTLYQEEGYGTYKDQNDNFSKKYTNVTVSNRYLNREPRFYNTVFFNGRQWPVSCNQVLFYNGGNSGVQEGQATLTGYMLFKRFNRSVSLTNPGVASQFRPSIIFRLADFYLMYAEAANEVNPNDARVLKYLNLVRERAGLPDIETLNPAIRGNQELQRAAIQRERQIELATEGQRYFDVRRWMIADKNGEGRQNGYVHGMNVRGESNDKEDFNRIVEASQIVFNRKMYLYPMPDSEMRKTKNLVQNPGW
# What was measured:
# Assay in all cases: glycan array binding signal (z-score within array); higher = stronger binding
# Settings in all cases: glycan notation: IUPAC condensed, linker removed
# Fuc(a1-2)Gal = molecular target: Fuc(a1-2)Gal
# Method in brief: (§1)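 Negative Z-scores can be read as non-binding. The Z-score is calculated within each array and then averaged across arrays of one protein sequence at different concentrations or buffers and across linkers. Arrays, 3228 in all, were curated from the Consortium for Functional Glycomics database and kept only where the protein sequence was available.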
# [1] = molecular target: Fuc(a1-2)Gal(b1-3)GlcNAc(b1-2)Man(a1-3)[Fuc(a1-2)Gal(b1-3)GlcNAc(b1-2)Man(a1-6)]Man(b1-4)GlcNAc(b1-4)GlcNAc
# Method in brief: as §1
# [2] = molecular target: Fuc(a1-2)Gal(b1-4)[Fuc(a1-3)]GlcNAc(b1-2)[Fuc(a1-2)Gal(b1-4)[Fuc(a1-3)]GlcNAc(b1-4)]Man(a1-3)[Fuc(a1-2)Gal(b1-4)[Fuc(a1-3)]GlcNAc(b1-2)Man(a1-6)]Man(b1-4)GlcNAc(b1-4)GlcNAc
# Method in brief: as §1
# [3] = molecular target: Fuc(a1-2)[Gal(a1-3)]Gal(b1-3)GlcNAc(b1-2)Man(a1-3)[Fuc(a1-2)[Gal(a1-3)]Gal(b1-3)GlcNAc(b1-2)Man(a1-6)]Man(b1-4)GlcNAc(b1-4)GlcNAc
# Method in brief: as §1
# [4] = molecular target: Fuc(a1-2)[Gal(a1-3)]Gal(b1-3)GlcNAc(b1-2)Man(a1-3)[Fuc(a1-2)[Gal(a1-3)]Gal(b1-3)GlcNAc(b1-2)Man(a1-6)]Man(b1-4)GlcNAc(b1-4)[Fuc(a1-6)]GlcNAc
# Method in brief: as §1
# [5] = molecular target: Fuc(a1-2)[Gal(a1-3)]Gal(b1-3)GlcNAc(b1-3)GalNAc
# Method in brief: as §1
# [6] = molecular target: Fuc(a1-2)[Gal(a1-3)]Gal(b1-4)GlcNAc
# Method in brief: as §1
# [7] = molecular target: Fuc(a1-2)[Gal(a1-3)]Gal(b1-4)[Fuc(a1-3)]GlcNAc(b1-3)GalNAc
# Method in brief: as §1
# [8] = molecular target: Fuc(a1-2)[GalNAc(a1-3)]Gal(b1-3)GalNAc(a1-3)[Fuc(a1-2)]Gal(b1-4)GlcNAc
# Method in brief: as §1
# [9] = molecular target: Gal(a1-3)Gal(b1-4)GlcNAc(b1-2)Man
# Method in brief: as §1
# [10] = molecular target: Gal(a1-3)[Gal(a1-4)]Gal(b1-4)GlcNAc
# Method in brief: as §1
# Gal(a1-6)Glc = molecular target: Gal(a1-6)Glc
# Method in brief: as §1
# Gal(b1-3)GalNAc(b1-3)Gal = molecular target: Gal(b1-3)GalNAc(b1-3)Gal
# Method in brief: as §1
# Gal(b1-3)GlcNAc = molecular target: Gal(b1-3)GlcNAc
# Method in brief: as §1
# [11] = molecular target: Gal(b1-3)[Fuc(a1-4)]GlcNAc(b1-3)Gal(b1-4)[Fuc(a1-3)]GlcNAc
# Method in brief: as §1
# [12] = molecular target: Gal(b1-3)[Fuc(a1-4)]GlcNAc(b1-6)GalNAc
# Method in brief: as §1
# [13] = molecular target: Gal(b1-3)[Neu5Ac(a2-6)]GlcNAc(b1-4)Gal(b1-4)Glc
# Method in brief: as §1
# Gal(b1-4)Glc = molecular target: Gal(b1-4)Glc
# Method in brief: as §1
# [14] = molecular target: Gal(b1-4)GlcNAc(b1-2)Man(a1-3)[Gal(b1-4)GlcNAc(b1-2)Man(a1-6)][Gal(b1-4)GlcNAc(b1-4)]Man(b1-4)GlcNAc(b1-4)[Fuc(a1-6)]GlcNAc
# Method in brief: as §1
# [15] = molecular target: Gal(b1-4)GlcNAc(b1-2)[Gal(b1-4)GlcNAc(b1-6)]Man(a1-6)[Gal(b1-4)GlcNAc(b1-2)Man(a1-3)]Man(b1-4)GlcNAc(b1-4)GlcNAc
# Method in brief: as §1
# [16] = molecular target: Gal(b1-4)GlcNAc(b1-3)Gal(b1-4)Glc
# Method in brief: as §1
# [17] = molecular target: Gal(b1-4)GlcNAc(b1-3)Gal(b1-4)GlcNAc(b1-3)Gal(b1-4)GlcNAc(b1-2)Man(a1-3)[Gal(b1-4)GlcNAc(b1-3)Gal(b1-4)GlcNAc(b1-3)Gal(b1-4)GlcNAc(b1-2)Man(a1-6)]Man(b1-4)GlcNAc(b1-4)[Fuc(a1-6)]GlcNAc
# Method in brief: as §1
# [18] = molecular target: Gal(b1-4)GlcNAc(b1-3)Gal(b1-4)GlcNAc(b1-3)GalNAc
# Method in brief: as §1
# [19] = molecular target: Gal(b1-4)GlcNAc(b1-3)GalNAc
# Method in brief: as §1
# Gal3S(b1-3)GalNAc = molecular target: Gal3S(b1-3)GalNAc
# Method in brief: as §1
# Gal6S(b1-3)GlcNAc = molecular target: Gal6S(b1-3)GlcNAc
# Method in brief: as §1
# [20] = molecular target: GalNAc(b1-3)Gal(a1-6)Gal(b1-4)Glc
# Method in brief: as §1
# Glc(b1-4)Glc = molecular target: Glc(b1-4)Glc
# Method in brief: as §1
# [21] = molecular target: GlcNAc(b1-2)[GlcNAc(b1-4)]Man(a1-3)[GlcNAc(b1-4)][GlcNAc(b1-2)[GlcNAc(b1-6)]Man(a1-6)]Man(b1-4)GlcNAc(b1-4)GlcNAc
# Method in brief: as §1
# [22] = molecular target: GlcNAc(b1-3)Gal(b1-4)GlcNAc(b1-3)Gal(b1-4)GlcNAc(b1-3)Gal(b1-4)GlcNAc(b1-3)Gal(b1-4)GlcNAc(b1-2)[GlcNAc(b1-3)Gal(b1-4)GlcNAc(b1-3)Gal(b1-4)GlcNAc(b1-3)Gal(b1-4)GlcNAc(b1-3)Gal(b1-4)GlcNAc(b1-6)]Man(a1-6)[GlcNAc(b1-3)Gal(b1-4)GlcNAc(b1-3)Gal(b1-4)GlcNAc(b1-3)Gal(b1-4)GlcNAc(b1-3)Gal(b1-4)GlcNAc(b1-2)Man(a1-3)]Man(b1-4)GlcNAc(b1-4)[Fuc(a1-6)]GlcNAc
# Method in brief: as §1
# [23] = molecular target: GlcNAc(b1-3)Gal(b1-4)GlcNAc(b1-6)[GlcNAc(b1-3)]Gal(b1-4)GlcNAc
# Method in brief: as §1
# [24] = molecular target: GlcNAc(b1-3)[GlcNAc(b1-4)][GlcNAc(b1-6)]GlcNAc
# Method in brief: as §1
# [25] = molecular target: GlcNAc6S(b1-3)Gal(b1-4)GlcNAc
# Method in brief: as §1
# [26] = molecular target: Man(a1-2)Man(a1-3)[Man(a1-2)Man(a1-6)]Man(a1-6)[Man(a1-2)Man(a1-2)Man(a1-3)]Man
# Method in brief: as §1
# [27] = molecular target: Neu5Ac(a2-3)Gal(b1-3)GlcNAc(b1-6)GalNAc
# Method in brief: as §1
# [28] = molecular target: Neu5Ac(a2-3)Gal(b1-3)[Fuc(a1-4)]GlcNAc(b1-3)Gal(b1-3)[Fuc(a1-4)]GlcNAc
# Method in brief: as §1
# [29] = molecular target: Neu5Ac(a2-3)Gal(b1-3)[GlcNAc(b1-6)]GalNAc
# Method in brief: as §1
# [30] = molecular target: Neu5Ac(a2-3)Gal(b1-4)GlcNAc(b1-2)Man
# Method in brief: as §1
# [31] = molecular target: Neu5Ac(a2-3)Gal(b1-4)[Fuc(a1-3)]GlcNAc(b1-3)Gal
# Method in brief: as §1
# [32] = molecular target: Neu5Ac(a2-3)[GalNAc(b1-4)]Gal(b1-4)GlcNAc(b1-3)GalNAc
# Method in brief: as §1
# [33] = molecular target: Neu5Ac(a2-6)Gal(b1-4)GlcNAc(b1-2)Man
# Method in brief: as §1
# [34] = molecular target: Neu5Ac(a2-6)Gal(b1-4)GlcNAc(b1-2)Man(a1-3)[Neu5Ac(a2-6)Gal(b1-4)GlcNAc(b1-2)Man(a1-6)]Man(b1-4)GlcNAc(b1-4)GlcNAc
# Method in brief: as §1
# [35] = molecular target: Neu5Ac(a2-6)Gal(b1-4)GlcNAc(b1-2)Man(a1-6)[GlcNAc(b1-2)Man(a1-3)]Man(b1-4)GlcNAc(b1-4)GlcNAc
# Method in brief: as §1
# [36] = molecular target: Neu5Ac(a2-6)Gal(b1-4)GlcNAc(b1-3)Gal(b1-4)GlcNAc(b1-3)Gal(b1-4)GlcNAc(b1-2)Man(a1-3)[Neu5Ac(a2-6)Gal(b1-4)GlcNAc(b1-3)Gal(b1-4)GlcNAc(b1-3)Gal(b1-4)GlcNAc(b1-2)Man(a1-6)]GalNAc
# Method in brief: as §1
# [37] = molecular target: Neu5Ac(a2-6)Gal(b1-4)GlcNAc(b1-3)Gal(b1-4)GlcNAc(b1-3)[Neu5Ac(a2-6)Gal(b1-4)GlcNAc(b1-3)Gal(b1-4)GlcNAc(b1-6)]GalNAc
# Method in brief: as §1
# [38] = molecular target: Neu5Ac(a2-6)Gal(b1-4)GlcNAc(b1-6)GalNAc
# Method in brief: as §1
# Neu5Ac(a2-8)Neu5Ac = molecular target: Neu5Ac(a2-8)Neu5Ac
# Method in brief: as §1
# [39] = molecular target: Neu5Ac(a2-8)Neu5Ac(a2-8)Neu5Ac(a2-3)[GalNAc(b1-4)]Gal(b1-4)Glc
# Method in brief: as §1
# [40] = molecular target: Neu5Gc(a2-3)Gal(b1-3)GlcNAc
# Method in brief: as §1
# [41] = molecular target: Neu5Gc(a2-8)Neu5Gc(a2-3)Gal(b1-4)GlcNAc
# Method in brief: as §1
binder,measurement,setting,value
B1,glycan array binding signal (z-score),Fuc(a1-2)Gal,0.811
same,glycan array binding signal (z-score),[1],5.05
same,glycan array binding signal (z-score),[2],3.75
same,glycan array binding signal (z-score),[3],2.68
same,glycan array binding signal (z-score),[4],0.2
same,glycan array binding signal (z-score),[5],0.095
same,glycan array binding signal (z-score),[6],0.056
same,glycan array binding signal (z-score),[7],0.64
same,glycan array binding signal (z-score),[8],2.62
same,glycan array binding signal (z-score),[9],-0.588
same,glycan array binding signal (z-score),[10],-1.43
same,glycan array binding signal (z-score),Gal(a1-6)Glc,-0.384
same,glycan array binding signal (z-score),Gal(b1-3)GalNAc(b1-3)Gal,-0.456
same,glycan array binding signal (z-score),Gal(b1-3)GlcNAc,0.42
same,glycan array binding signal (z-score),[11],2.86
same,glycan array binding signal (z-score),[12],-0.036
same,glycan array binding signal (z-score),[13],0.607
same,glycan array binding signal (z-score),Gal(b1-4)Glc,-0.056
same,glycan array binding signal (z-score),[14],3.04
same,glycan array binding signal (z-score),[15],-0.896
same,glycan array binding signal (z-score),[16],0.627
same,glycan array binding signal (z-score),[17],1.57
same,glycan array binding signal (z-score),[18],0.43
same,glycan array binding signal (z-score),[19],-0.998
same,glycan array binding signal (z-score),Gal3S(b1-3)GalNAc,0.942
same,glycan array binding signal (z-score),Gal6S(b1-3)GlcNAc,1.26
same,glycan array binding signal (z-score),[20],-0.64
same,glycan array binding signal (z-score),Glc(b1-4)Glc,1.59
same,glycan array binding signal (z-score),[21],-0.548
same,glycan array binding signal (z-score),[22],6.49
same,glycan array binding signal (z-score),[23],0.069
same,glycan array binding signal (z-score),[24],2.83
same,glycan array binding signal (z-score),[25],-0.516
same,glycan array binding signal (z-score),[26],2.93
same,glycan array binding signal (z-score),[27],-0.64
same,glycan array binding signal (z-score),[28],-0.68
same,glycan array binding signal (z-score),[29],0.22
same,glycan array binding signal (z-score),[30],-0.338
same,glycan array binding signal (z-score),[31],0.036
same,glycan array binding signal (z-score),[32],0.036
same,glycan array binding signal (z-score),[33],-0.522
same,glycan array binding signal (z-score),[34],0.561
same,glycan array binding signal (z-score),[35],4.06
same,glycan array binding signal (z-score),[36],2.39
same,glycan array binding signal (z-score),[37],2.75
same,glycan array binding signal (z-score),[38],-1.06
same,glycan array binding signal (z-score),Neu5Ac(a2-8)Neu5Ac,-0.378
same,glycan array binding signal (z-score),[39],-0.936
same,glycan array binding signal (z-score),[40],-0.456
same,glycan array binding signal (z-score),[41],-1.19
